Assay results as given in a collection of fitness landscapes (doi:10.1016/j.celrep.2020.107928).
Over roughly 81,000 sequences, “one-hybrid fitness for binding NBS DNA” has its median near -0.1; the highest 2% begin near 0.36. The sample as a whole holds a higher share of the highest values than the screen did.

B1: Caulobacter ParB omega fusion; a variant is named by its letters at X, in order, B8GW30 (parent)
chain: MESVVVGEPGMSEGRRGLGRGLSALLGEVDAAPAQAPGEQLGGSREAPIEILQRNPDQPRRTFREEDLEDLSNSIREKGVLQPILVRPSPDTAGEYQIVAGERAWRAAQRAGLKTVPIMVRELDDLAVLEIGIIENVQRADLNVLEEALSYKVLMEKFERTQENIAQTIGKSXSHVANXMRLLXLPDEVQSYLVSGELTAXHARAIAAAADPVALAKQIIEGGLSVRETEALARKAPNLSAGKSKGGRPPRVKDTDTQALESDLSSVLGLDVSIDHRGSTGTLTITYATLEQLDDLCNRLTRGI

Variants of: B1
Assay: one-hybrid fitness for binding NBS DNA (the Noc-binding site; scaled: cognate 1, non-cognate 0); higher = stronger binding
Settings: with NBS DNA site
Outline: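 Pre- and post-selection plasmids were Illumina-sequenced, three replicate libraries were pooled, and any variant with under 10 reads was removed. The libraries were Caulobacter ParB with four specificity codons randomised, selected in E. coli USO through a HIS3 reporter whose site is 19 bp from the promoter. Cells grew 48 hours at 37°C on M9 without histidine, with 0.1 mM IPTG and 5 mM 3-AT. Fitness is the log change in variant-to-wild-type read ratio, rescaled against cognate and non-cognate.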

| Variant | one-hybrid fitness for binding NBS DNA |
| --- | --- |
| LIKT | ≤ 0.2 |
| VQSV | ≤ 0.2 |
| DCSG | ≤ 0.2 |
| TPHH | ≤ 0.2 |
| LLVG | ≤ 0.2 |
| TAIG | ≤ 0.2 |
| HVIC | ≤ 0.2 |
| VVRW | ≤ 0.2 |
| RMCR | 0.433 |
| RMCH | ≤ 0.2 |
| RMNR | 0.545 |
| RMCN | ≤ 0.2 |
| RMNN | ≤ 0.2 |
| RMDR | ≤ 0.2 |
| NAAS | ≤ 0.2 |
| FAAR | ≤ 0.2 |
| FAYR | ≤ 0.2 |
| FAFR | 0.364 |
| FAAL | ≤ 0.2 |
| FARL | ≤ 0.2 |
| FAFL | 0.451 |
| MKNR | ≤ 0.2 |
| NTMM | ≤ 0.2 |
| VTYY | ≤ 0.2 |
| HWST | ≤ 0.2 |
| WHPR | ≤ 0.2 |

| Variant | one-hybrid fitness for binding NBS DNA |
| --- | --- |
| RCLR | 0.416 |
| RSLR | 0.339 |
| RKLN | ≤ 0.2 |
| RPLR | ≤ 0.2 |
| RKLR | 0.525 |
| RKLH | 0.227 |
| VCVG | ≤ 0.2 |
| QFIL | ≤ 0.2 |
| QQKQ | 0.493 |
| QQRQ | 0.421 |
| QQVQ | 0.395 |
| QQAQ | ≤ 0.2 |
| QQSQ | ≤ 0.2 |
| QQLQ | ≤ 0.2 |
| QQVF | ≤ 0.2 |
| QQYQ | ≤ 0.2 |
| FDNG | ≤ 0.2 |
| NNAW | ≤ 0.2 |
| YMTS | ≤ 0.2 |
| GPQR | ≤ 0.2 |
| YAEG | ≤ 0.2 |
| QGWN | ≤ 0.2 |
| VMDS | ≤ 0.2 |
| LDDR | ≤ 0.2 |
| SESE | ≤ 0.2 |
| DLGS | ≤ 0.2 |

| Variant | one-hybrid fitness for binding NBS DNA |
| --- | --- |
| RIRT | 0.615 |
| RAWT | 0.236 |
| RIPT | ≤ 0.2 |
| RERT | ≤ 0.2 |
| RCRT | 0.706 |
| RPRT | ≤ 0.2 |
| RIYT | 0.34 |
| RFRT | 0.456 |
| RFDT | ≤ 0.2 |
| RFYT | ≤ 0.2 |
| RAYT | 0.353 |
| RART | 0.621 |
| PNYV | ≤ 0.2 |
| RQPS | ≤ 0.2 |
| SQNC | ≤ 0.2 |
| HISC | ≤ 0.2 |
| LSFT | ≤ 0.2 |
| TGSY | ≤ 0.2 |
| KYSS | ≤ 0.2 |
| CQDS | ≤ 0.2 |
| RPYT | ≤ 0.2 |
| RCDT | 0.266 |
| RSIT | ≤ 0.2 |
| RSYT | 0.322 |
| RCYT | 0.517 |
| RSRT | 0.602 |

| Variant | one-hybrid fitness for binding NBS DNA |
| --- | --- |
| CPVW | ≤ 0.2 |
| KHGP | ≤ 0.2 |
| QYFR | 0.366 |
| QYAN | ≤ 0.2 |
| QYAH | ≤ 0.2 |
| QYAR | 0.517 |
| QYFN | ≤ 0.2 |
| QYFS | ≤ 0.2 |
| INHG | ≤ 0.2 |
| YKQS | ≤ 0.2 |
| TADE | ≤ 0.2 |
| RRLH | 0.365 |
| RRLD | ≤ 0.2 |
| RPLS | ≤ 0.2 |
| RRLP | ≤ 0.2 |
| RSLS | 0.303 |
| RCLS | 0.396 |
| RRLS | 0.606 |
| RRLN | 0.23 |
| RCLH | ≤ 0.2 |
| GLNS | ≤ 0.2 |
| KRSF | ≤ 0.2 |
| ASNS | ≤ 0.2 |
| DKMS | ≤ 0.2 |
| HKVM | ≤ 0.2 |
| VYHT | ≤ 0.2 |

| Variant | one-hybrid fitness for binding NBS DNA |
| --- | --- |
| KGST | ≤ 0.2 |
| WSCT | ≤ 0.2 |
| QKAR | 0.606 |
| QKFR | 0.435 |
| QKFP | ≤ 0.2 |
| QKAH | ≤ 0.2 |
| QKAK | ≤ 0.2 |
| QKFH | ≤ 0.2 |
| GQKR | 0.201 |
| SYQK | ≤ 0.2 |
| QPDR | ≤ 0.2 |
| QINN | ≤ 0.2 |
| QCDR | 0.402 |
| QDDR | ≤ 0.2 |
| QSNR | 0.62 |
| QHNP | ≤ 0.2 |
| QHNR | 0.618 |
| QHDR | 0.336 |
| QIDR | 0.234 |
| QSNP | ≤ 0.2 |
| QSDR | 0.317 |
| QINR | 0.479 |
| PRGP | ≤ 0.2 |
| QANR | 0.583 |
| QLDR | 0.295 |
| QLND | ≤ 0.2 |

| Variant | one-hybrid fitness for binding NBS DNA |
| --- | --- |
| QLNR | 0.551 |
| QANN | ≤ 0.2 |
| QADR | 0.314 |
| QPNR | 0.236 |
| QFNR | 0.268 |
| QCNR | 0.751 |
| NTLI | ≤ 0.2 |
| VIMF | ≤ 0.2 |
| LAGN | ≤ 0.2 |
| EMRR | 0.21 |
| ADQR | ≤ 0.2 |
| FNIT | ≤ 0.2 |
| RPMM | ≤ 0.2 |
| GCIC | ≤ 0.2 |
| QTNR | 0.936 |
| NTRR | 0.235 |
| QTRR | 1.15 |
| DTRR | 0.303 |
| QTDP | ≤ 0.2 |
| QTNK | 0.304 |
| QTNG | 0.286 |
| QTDR | 0.483 |
| QTYR | 0.691 |
